Experimental findings from PubChem BioAssay AID1645858 (Buhrlage Lab, Dana-Farber Cancer Institute and Novartis …, 2021) are described below.

Among all 47,000 compounds or so, about 330 (0.7%) were called active. Cut-off read from the data, not from the text of the source: active = inhibition above about 30%; inactive = the rest. Only a selection was taken, and actives are over-represented in it overall.

The target in the experiment is OTU domain-containing protein 3 (Homo sapiens) (UniProt Q5T2D3). As to the kind of experiment: blocks human OTUD3 ubiquitin-rhodamine cleavage (AID 1645858). To be noted: purified OTUD3, Ub-rhodamine fluorescence, 2 h; at 25 µM; hits give high values.
OTU domain-containing protein 3 (Homo sapiens), sequence (Q5T2D3 whole entry, looked up, the tested form may be a part): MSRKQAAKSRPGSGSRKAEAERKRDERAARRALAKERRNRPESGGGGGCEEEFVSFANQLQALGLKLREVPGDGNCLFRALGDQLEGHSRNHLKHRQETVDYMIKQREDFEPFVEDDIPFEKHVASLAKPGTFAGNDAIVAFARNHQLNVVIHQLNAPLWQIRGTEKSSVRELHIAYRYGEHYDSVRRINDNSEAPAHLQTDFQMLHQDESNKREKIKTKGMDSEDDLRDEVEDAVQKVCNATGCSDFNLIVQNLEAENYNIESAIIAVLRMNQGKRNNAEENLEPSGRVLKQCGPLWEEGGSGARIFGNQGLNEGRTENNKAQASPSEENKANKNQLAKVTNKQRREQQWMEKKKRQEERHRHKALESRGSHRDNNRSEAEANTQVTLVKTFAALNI
Turning to `NC(=O)CC[C@H](NC(=O)[C@@H]1CCCN1C(=O)[C@H](Cc1ccccc1)n1c(=O)[nH]c2ccccc2c1=O)C(=O)O`, the inhibition (in general, the change of the read-out against control, counted positive when it falls) is -2.35% (inactive). As for `CCN1CCC(n2c(C(F)(F)F)nc3c(OC)cccc32)CC1`, the inhibition was 5.17% (inactive). As for `O=C(Nc1ccc(Cl)c(Cl)c1)C1C2C=CC3(O2)C1C(=O)N(CCCN1CCN(Cc2ccccc2)CC1)C3C(=O)NC1CCCCC1` (stereo not drawn), the figure is -13.9% (inactive). As for `O=C(NC(C(=O)N1CCCc2ccccc21)c1ccccc1)c1cnccn1` (stereo not drawn), the figure is 14.1% (inactive); as for `Cc1cc(C)n(CCCNS(=O)(=O)c2ccc(C(C)(C)C)cc2)n1`, -3.74% (inactive); as for `c1ccc(-c2ccc(NCc3ccc4c(c3)OCO4)nn2)cc1`, 43.5% (active). On to `COc1ccc(N2CC(c3nnc(NC(=O)CCc4ccccc4)s3)CC2=O)cc1` (stereo not drawn), for which the inhibition is 17.9% (inactive). As for `O=C(Cc1cc(=O)oc2cc(O)ccc12)N1CC[C@@]2(O)CCCC[C@H]2C1`, the figure is 1.08% (inactive); as for `NC(=O)c1ccc(NC(=O)Cc2cc(-c3ccc(Cl)cc3)on2)cc1`, -10.7% (inactive).

For the compound `CCn1c(CN(C)C(=O)Nc2cccc(C)c2)nc2cc(C(=O)N(C)C)ccc21`, the inhibition is 10.5% (inactive). As for `Cc1c(Cl)ccc2sc(N(Cc3ccncc3)C(=O)c3ccco3)nc12`, the figure is -4.28% (inactive); as for `CC(C)Nc1ncnc2c1c(C(=O)N1CCCC1)c1ccccn12`, -56.8% (inactive). Turning to `FC(F)(F)c1cc(N2CCCCC2)nc(-c2ccccn2)n1`, the inhibition is -3.6% (inactive).

With `OC1CCC(Nc2nc(CN3CCOCC3)nc3sc4c(c23)CCC4)CC1` (stereo not drawn), the inhibition was 1.88% (inactive). As for `NS(=O)(=O)c1cccc(CNC(=O)C2(c3ccccc3)CCC2)c1`, the inhibition is 0.73% (inactive). In the case of `Cc1noc(-c2cccn(Cc3cc(F)ccc3F)c2=O)n1`, the inhibition was 5.03% (inactive).

For `CCOc1ccc(S(=O)(=O)N2CCCC2c2ccco2)cc1` (stereo not drawn), the inhibition is -0.738% (inactive). As to `CC(=O)N1Cc2ccccc2CC2(CCN(Cc3cccnc3)CC2)C1`, the inhibition was 4.03% (inactive). As for `O=C(Cn1c(=O)n(Cc2ccc3c(c2)OCO3)c(=O)c2ccccc21)NCc1ccco1`, the figure is 0.529% (inactive); as for `Cc1ccccc1S(=O)(=O)NCc1nc2cccnc2n1C1CC1`, -1.25% (inactive); as for `COc1cccc(NC(=O)C(Sc2cccc(NC(=O)c3ccccc3F)c2)c2ccccc2)c1` (stereo not drawn), 15.7% (inactive). With `CCN(C(=O)c1cncc(Br)c1)c1nc2ccccc2s1`, the inhibition was -0.0268% (inactive).

Regarding `COc1ccc(-c2ocnc2C(=O)NCc2ccc(OC)c(OC)c2)cc1`, the inhibition was -9.98% (inactive). In the case of `O=C(Cn1cccc(-c2nc(-c3ccccc3)no2)c1=O)Nc1ccccc1F`, the inhibition was 6.4% (inactive). `Nc1c(C(=O)CN2CCc3ccccc32)c(=O)[nH]c(=O)n1C1CC1`: the inhibition was -63.2% (inactive).

As for `CC(=O)c1sc(NC(=O)c2ccc(S(=O)(=O)N3CC(C)CC(C)C3)cc2)nc1C` (stereo not drawn), the inhibition is 4.19% (inactive). Turning to `CC(C)CNC(=O)C1CCN(c2cncnc2N2CCOCC2)CC1`, the inhibition was 0.599% (inactive). As for `Clc1ccc2[nH]c3c(ccc4c5cc(Cl)ccc5[nH]c43)c2c1`, the figure is 3.62% (inactive); as for `O=C(COc1cccc2ccc(N3CCC(Cc4ccccc4)CC3)nc12)NCc1ccc(F)cc1`, 36.2% (active).

`O=C1NC2(CCN(C(=O)NCc3ccccc3)CC2)Nc2c(Cl)cccc21`: the inhibition was -5.72% (inactive). As for `CC1CN(S(=O)(=O)c2cccc(Cl)c2)Cc2ccccc2N1C` (stereo not drawn), the figure is -2.48% (inactive); as for `CC(C)NC(=O)c1cccc(-c2noc(-c3ccccc3Br)n2)c1`, 0.0532% (inactive); as for `Cc1nn(-c2ccccc2)c(C)c1S(=O)(=O)N1CCN(c2ccccn2)CC1`, -4.16% (inactive).

For the compound `O=C(NC1CCN(Cc2ccccc2)CC1)c1cc2cn(C3CC3)cc2s1`, the inhibition was -34.6% (inactive). For `CC(C)=CCC/C(C)=C\Cc1c(O)cc(C)c(C=O)c1O`, the inhibition is -3.19% (inactive).

On to `CC(C)=CCc1cc(O)ccc1O`, for which the inhibition is -3.32% (inactive). Consider `CN(C)c1cccc(C(=O)OCC(=O)Nc2ccc(Cl)cn2)c1`, for which the inhibition is 1.07% (inactive). The value for `CCc1ccc(S(=O)(=O)Nc2cc(C(=O)Nc3ccccc3)ccc2OC)cc1` was -4% (inactive); that for `C#CCOc1ccc2ccccc2c1CN1CCc2ccccc2C1` was 14.8% (inactive). For the compound `O=C(NCCc1ccccc1)c1ccc2c(=O)n(Cc3ccco3)c(=O)n(Cc3cccc([N+](=O)[O-])c3)c2c1`, the inhibition is 36.8% (active). With `Cc1nc(Nc2ncccn2)cc(C2CCCN2S(=O)(=O)N(C)C)n1` (stereo not drawn), the inhibition is -8.82% (inactive). Consider `Cc1nc(-c2ncc[nH]2)cc(C2CCCCN2S(=O)(=O)N(C)C)n1` (stereo not drawn), for which the inhibition was -4.61% (inactive). Turning to `Cc1cc(N2C(=O)c3oc4ccccc4c(=O)c3C2c2ccc(F)cc2)no1` (stereo not drawn), the inhibition is -4.24% (inactive).
